Compound activity as filed in PubChem BioAssay.
A selection: hits, their analogues and other compounds. The true share with any hit is near 22%.
Shiga inhibitor: Shiga toxin inhibition | Vero cells, Shiga toxin protein synthesis inhibition reporter | inhibition, % at 38.7 µM | actives 9.2% (n = 290,000) | AID 2315; in the data active = inhibition mostly above about 28%, no sharp cut-off; inactive = mostly below about 43%; also: 0% is about no effect
Pf growth 96h: P. falciparum growth inhibition at 96 hour, primary screen for plastid delayed-death inhibitors. P. falciparum luciferase reporter growth, 96 h. Potency, µM (top dose mostly 28.7 µM), for inactives: at the highest dose activity change, negative = inhibition, actives largely listed as inhibitors. actives 6.9% (n = 320,000); also: potency is read from the fitted curve at half-maximal effect; % is scaled to controls: 0 for no effect and ±100 for the full control effect
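Luminescence readout: decreased luciferase signal marks inhibited growth of reporter-expressing P. falciparum in infected red cells (2% hematocrit, 0.05% parasitemia final), exposed to compound two generations (96 h, 37 C, 5% CO2).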
Pf growth 48h: inhibits P. falciparum growth in the first generation, 48 h. P. falciparum luciferase growth in erythrocytes, 48 h. Potency, µM (highest dose often 28.7 µM), for the others: at the top dose activity change, negative = inhibition, most hits filed as inhibitors. actives 5.9% (n = 310,000). AID 504832; also: potency is read from the fitted curve at half-maximal effect; % is scaled to controls: 0 for no effect and ±100 for the full control effect
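Luciferase-expressing P. falciparum in infected erythrocytes (2% hematocrit, 0.1% parasitemia final) in RPMI 1640/0.5% Albumax were exposed to compound for 48 hours at 37 C, 5% CO2; growth read as luminescence.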
Cycloheximide cs: affects cycloheximide protein synthesis inhibition readout, counter-screen | actives 12% (n = 300,000) | cell reporter, cycloheximide protein synthesis inhibition counterscreen | max response, % | AID 2314; in the data active = max response mostly above about 13%, no sharp cut-off; inactive = mostly below about 14%; also: read at 38.3 µM for the half of the compounds with a filed dose; 0% is about no effect
LmPK inhibitor: blocks Leishmania mexicana pyruvate kinase activity; Q27686; purified LmPK, Kinase-Glo ATP luminescence, 1 h; Potency, µM (titrated, usually from 57.5 µM), without a hit: top-dose activity change, negative = inhibition, usual class: inhibitors; actives 0.37% (n = 290,000); also: potency is read from the fitted curve at half-maximal effect; % is scaled to controls: 0 for no effect and ±100 for the full control effect
Target sequence (Q27686 whole entry, looked up): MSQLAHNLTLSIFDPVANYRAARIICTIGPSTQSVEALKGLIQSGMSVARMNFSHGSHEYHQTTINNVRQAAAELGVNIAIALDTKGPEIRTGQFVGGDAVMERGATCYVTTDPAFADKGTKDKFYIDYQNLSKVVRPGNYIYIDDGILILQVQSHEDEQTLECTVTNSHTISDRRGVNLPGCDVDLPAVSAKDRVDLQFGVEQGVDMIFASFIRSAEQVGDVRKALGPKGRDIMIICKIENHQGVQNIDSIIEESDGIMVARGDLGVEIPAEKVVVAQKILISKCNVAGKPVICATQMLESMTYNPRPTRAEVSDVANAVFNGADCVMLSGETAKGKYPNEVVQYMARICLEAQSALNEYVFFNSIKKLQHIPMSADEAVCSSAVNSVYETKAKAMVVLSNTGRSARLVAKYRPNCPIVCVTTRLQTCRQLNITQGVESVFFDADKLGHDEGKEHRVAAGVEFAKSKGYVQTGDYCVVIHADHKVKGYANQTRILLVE
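Pyruvate kinase activity monitored as ATP production (luciferase luminescence). Conditions: 0.1 nM enzyme, 0.5 mM PEP, 0.1 mM ADP, 1 h, RT; normalized against uninhibited and no-enzyme wells.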
* hit, by the source's call; i = inactive; ? = inconclusive; nt = not tested or not shown. Unless noted, calls follow the shape of the dose curve; as a rule, active = well fitted inhibition curve with a large enough effect; inconclusive = small, poorly fitted or top-dose-only effect, or another doubt; inactive = no such curve, though single readings can be large or run the other way.

SMILES | Shiga inhibitor | Pf growth 96h | Pf growth 48h | Cycloheximide cs | LmPK inhibitor
COc1cc(/C=C/C(=O)O)ccc1OS(=O)(=O)c1ccc(C)cc1 | 20 | 2% | -16% | 0 | 6%
COc1ccc(C(=O)CSc2nnc(CNC(=O)c3ccccc3F)n2C)cc1OC | -6 | -8% | -15% | -3 | -4%
Cc1ccc2nc(-c3ccccc3)cc(C(=O)Nc3cccnc3)c2c1 | nt | 1.7µM* | 2.1µM* | nt | nt
Cc1ccc2cc(C#N)c(SCC(=O)N3CCCC3)nc2c1 | 27 | 2% | -4% | 22* | 9%
Cc1cc(NC(=O)c2cc(-c3ccncc3)nc3c(C)cccc23)no1 | -4 | 37% | ? | -3 | -1%
CC(=O)Nc1ccc(S(=O)(=O)Nc2ccccc2N2CCOCC2)cc1 | nt | ? | -8% | nt | nt
O=c1[nH]c2ccc(NCc3ccccc3OCc3ccc(Cl)cc3)cc2[nH]1 | 4 | ? | -18% | 5 | -1%
COc1ccccc1C(=O)NC(=S)N1CCCc2ccccc21 | 164* | 33% | 40% | 48* | 2%
O=C(COc1ccc(Cl)cc1)NCc1nnc(SCC(=O)NC2CCCC2)o1 | 8 | 4.1µM* | ? | -2 | 2%
CC(=O)N1CCCN(Cc2cn(-c3ccc(C)cc3)nc2-c2cccc(C)c2)CC1 | 20 | ? | 9.3µM* | 9 | 1%
C=CCn1c(SCC(=O)NCC2CCCO2)nc2scc(-c3ccco3)c2c1=O (configuration not stated) | 2 | nt | ? | -2 | 3%
O=C(COC(=O)COc1ccccc1)NC1CCCc2ccccc21 (configuration not stated) | -11 | 17% | 10% | 1 | -1%
Oc1cccc2c(NC(=S)Nc3ccc(OC(F)F)cc3)cccc12 | 88* | ? | 2% | 74* | 4%
CC(C)(C)c1ccc(C(=O)N/C(N)=N/c2nc3ccccc3o2)cc1 | -5 | 9% | nt | -3 | 1%
Cc1cc(C(=O)NC2CCCc3c2cnn3-c2ccc(C(C)(C)C)cc2)n[nH]1 (configuration not stated) | 8 | 1% | -18% | 17 | -3%
NS(=O)(=O)c1ccc(CCNC(=S)NC2CCCCC2)cc1 | -9 | 25% | 0% | -1 | 7%
Cc1ccc(NC(=O)c2ccc3c(c2)C(=O)N(CC2CCCO2)C3=O)cc1C (configuration not stated) | 67* | -29% | 35% | 45* | 1%
Cc1ccc2oc(=O)c3cnn(CC(=O)Nc4cc(-c5cccc(F)c5)no4)c3c2c1 | -7 | ? | 42% | 2 | 2%
O=C(Nc1nccs1)C(=O)c1c[nH]c2ccccc12 | 146* | nt | -26% | 71* | 0%
c1ccc(Sc2ncnc3c2oc2ccccc23)nc1 | 115* | ? | 92% | 64* | 5%
Cc1cc(C(=O)COC(=O)c2ccc(O)cc2O)c(C)n1-c1ccc(OC(F)F)cc1 | nt | ? | 9.3µM* | nt | nt
CC1=NN(c2nc(-c3ccc(C)cc3)cs2)C(=O)C1N=Nc1ccccc1O (configuration not stated) | 50* | 12% | ? | 43* | -10%
COc1ccc(C/C(N)=N/OC(=O)CCc2ccccc2)cc1 | -9 | -13% | -44% | 2 | 3%
COc1ccccc1N(CC(=O)N/N=C/c1ccc(C(=O)O)cc1)S(=O)(=O)c1ccc(C)cc1 | 20 | 10% | 3% | 9 | 0%
CCSc1nnc(NC(=O)CCc2ccc(OC)cc2)s1 | 0 | 22% | -14% | -2 | 1%
SMILES | Shiga inhibitor | Pf growth 96h | Pf growth 48h | Cycloheximide cs | LmPK inhibitor
Cc1ccc(CNCC(O)(c2ccc(F)cc2)c2ccc(F)cc2)cc1 | -1 | 4.7µM* | ? | -4 | 3%
Cc1ccc(NC(=O)CSc2nsc(SCC(=O)Nc3ccc(C)cc3C)c2C#N)c(C)c1 | -2 | 8% | 5% | -2 | -9%
FC(F)Sc1ccc(NC(=S)NC2CCCCC2)cc1 | 114 | ? | nt | 31* | 6%
COc1ccc(C(CNC(=O)Cc2cccs2)N(C)C)cc1 (configuration not stated) | 19 | 33% | 16% | 11* | -4%
COc1ccc(CN2CC(C(=O)NCCC(C)C)CC2=O)cc1 (configuration not stated) | 20 | -19% | 4% | -3 | 7%
COc1ccc(C(=O)CNc2ccccc2CO)cc1 | 111* | 0% | 58% | 42* | 3%
COc1ccc(/C=N/Nc2nc(-c3ccc(C)cc3)c(NC(C)=O)s2)cc1OC | 55* | 1.2µM* | 1.2µM* | 34* | 11%
Cc1cc(NC(=O)CSc2nc3c([nH]c4ccccc43)c(=O)n2-c2cccc(C(F)(F)F)c2)no1 | 6 | 9.3µM* | 12µM* | -2 | 1%
COC(=O)C1(CCSC)NC(c2ccccc2OC)C2C(=O)N(C)C(=O)C21 (configuration not stated) | -19 | -2% | 5% | -8 | -3%
